Holding throughout (assay): yeast three-hybrid, YBZ-1, SC-Leu-His + 0.5 mM 3-AT, 4 days
Holding throughout (conditions): tags: N-Gal4 AD-HA kept; label: inside an RPR1-promoter hybrid RNA with tandem MS2 sites; ssRNA

One assay addresses PUM1 PUF domain R1-KWV (Homo sapiens, UniProt Q14671 828-1176, S863K;R864W;Q867V). An outline of the steps: (§1)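 Each repeat of the Pumilio-1 PUF domain was randomized at its three base-contacting residues, and these libraries were co-expressed from a centromeric plasmid with matching RNA elements in strain YBZ-1. After four days on SC-Leu (input) or SC-Leu-His + 0.5 mM 3-AT (selection), the repeat regions were PCR-amplified and Illumina-sequenced. The interaction score compares variant frequency between input and selection as a log change, computed in log2 with a pseudocount of 1 for absent variants.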

Another assay deals with PUM1 PUF domain R5-GRS (Homo sapiens, UniProt Q14671 828-1176, C1007G;Q1011S). An outline of the steps: as §1
Chain of PUM1 PUF domain R5-GRS (Q14671 828-1176 C1007G/Q1011S): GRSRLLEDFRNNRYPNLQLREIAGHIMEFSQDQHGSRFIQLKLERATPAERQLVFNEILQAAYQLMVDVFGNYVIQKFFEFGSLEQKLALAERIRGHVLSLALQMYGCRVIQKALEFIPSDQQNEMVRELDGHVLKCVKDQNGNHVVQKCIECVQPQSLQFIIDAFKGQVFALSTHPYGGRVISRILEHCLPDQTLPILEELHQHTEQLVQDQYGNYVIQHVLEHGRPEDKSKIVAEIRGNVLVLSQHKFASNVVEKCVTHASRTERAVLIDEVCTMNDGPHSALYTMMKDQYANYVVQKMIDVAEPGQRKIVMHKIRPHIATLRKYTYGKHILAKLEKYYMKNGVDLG
The next assay concerns the target PUM1 PUF domain R5-WWQ (Homo sapiens, UniProt Q14671 828-1176, C1007W;R1008W). An outline of the steps:
as §1

The target in a further assay is PUM1 PUF domain R5-EWD (Homo sapiens, UniProt Q14671 828-1176, C1007E;R1008W;Q1011D). An outline of the steps:
as §1

Another assay addresses PUM1 PUF domain R8-PWC (Homo sapiens, UniProt Q14671 828-1176, N1122P;Y1123W;Q1126C). In outline:
as §1

In the next assay the target is PUM1 PUF domain R8-NFR (Homo sapiens, UniProt Q14671 828-1176, Y1123F;Q1126R). An outline of the steps: as §1
The target of another assay is PUM1 PUF domain R8-GWH (Homo sapiens, UniProt Q14671 828-1176, N1122G;Y1123W;Q1126H). An outline of the steps: as §1
A further assay addresses PUM1 PUF domain R2-RKQ (Homo sapiens, UniProt Q14671 828-1176, N899R;Y900K). An outline of the steps:
as §1

For another assay, the target named is PUM1 PUF domain R5-RQK (Homo sapiens, UniProt Q14671 828-1176, C1007R;R1008Q;Q1011K). An outline of the steps: as §1
The next assay concerns the target PUM1 PUF domain R5-KQW (Homo sapiens, UniProt Q14671 828-1176, C1007K;R1008Q;Q1011W). In outline:
as §1

The target in another assay is PUM1 PUF domain R5-QAR (Homo sapiens, UniProt Q14671 828-1176, C1007Q;R1008A;Q1011R). In outline:
as §1

For another assay, the target named is T1, PUM1 PUF domain R6-SRQ (Homo sapiens, UniProt Q14671 828-1176, N1043S;Y1044R).
T1 sequence: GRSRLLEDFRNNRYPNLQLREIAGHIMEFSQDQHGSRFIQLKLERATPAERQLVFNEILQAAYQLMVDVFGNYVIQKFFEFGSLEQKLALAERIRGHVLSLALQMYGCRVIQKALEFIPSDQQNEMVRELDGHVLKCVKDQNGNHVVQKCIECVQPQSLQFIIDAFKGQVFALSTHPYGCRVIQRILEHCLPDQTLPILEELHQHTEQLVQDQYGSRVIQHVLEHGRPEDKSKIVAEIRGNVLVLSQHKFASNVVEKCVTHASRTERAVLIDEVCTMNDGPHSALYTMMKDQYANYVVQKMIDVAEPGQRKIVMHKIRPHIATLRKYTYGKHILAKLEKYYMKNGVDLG
An outline of the steps: as §1

For the next assay, the target named is T2, PUM1 PUF domain R6-QWL (Homo sapiens, UniProt Q14671 828-1176, N1043Q;Y1044W;Q1047L).
T2 sequence: T1 sequence with S216Q, R217W, Q220L
An outline of the steps:
as §1

The target in a further assay is PUM1 PUF domain R3-MRL (Homo sapiens, UniProt Q14671 828-1176, C935M;Q939L). In outline:
as §1

For a further assay, the target named is PUM1 PUF domain R3-MRT (Homo sapiens, UniProt Q14671 828-1176, C935M;Q939T). An outline of the steps:
as §1

The target of another assay is T3, PUM1 PUF domain R6-FHR (Homo sapiens, UniProt Q14671 828-1176, N1043F;Y1044H;Q1047R).
T3 sequence: T1 sequence with S216F, R217H, Q220R
In outline: as §1

A further assay has as its target T4, PUM1 PUF domain R6-LYM (Homo sapiens, UniProt Q14671 828-1176, N1043L;Q1047M).
T4 sequence: T1 sequence with S216L, R217Y, Q220M
An outline of the steps: as §1

For the next assay, the target named is T5, PUM1 PUF domain R6-AFF (Homo sapiens, UniProt Q14671 828-1176, N1043A;Y1044F;Q1047F).
T5 sequence: T1 sequence with S216A, R217F, Q220F
In outline: as §1

In another assay the target is PUM1 PUF domain R5-PHR (Homo sapiens, UniProt Q14671 828-1176, C1007P;R1008H;Q1011R). In outline: as §1
The target in a further assay is PUM1 PUF domain R4-RMS (Homo sapiens, UniProt Q14671 828-1176, N971R;H972M;Q975S). An outline of the steps: as §1

Where a chain is given by its changes, count along the chain named.

With “GGCUAGAACUAGUGGAUCCCCCGGCGCCCGGCGGCUCGAGCCCGGGUAAGUGUAAAUGGUCUGCAUGCCGCCGGGCGCCAUGCCUGCAGGUCGACUCUAGAAAACAUG”, the binding signal in the assay with PUM1 PUF domain R1-KWV was 0.79 log2 enrichment (interaction score).

Regarding “GGCUAGAACUAGUGGAUCCCCCGGCGCCCGGCGGCUCGAGCCCGGGUAAGUGUGAAUAGUCUGCAUGCCGCCGGGCGCCAUGCCUGCAGGUCGACUCUAGAAAACAUG”, the binding signal with PUM1 PUF domain R5-GRS was 2.01 log2 enrichment (interaction score); in the assay with PUM1 PUF domain R5-WWQ, 2.01 log2 enrichment (interaction score); with PUM1 PUF domain R5-EWD, 2.28 log2 enrichment (interaction score).

Turning to “GGCUAGAACUAGUGGAUCCCCCGGCGCCCGGCGGCUCGAGCCCGGGUAAGCGUAAAUAGUCUGCAUGCCGCCGGGCGCCAUGCCUGCAGGUCGACUCUAGAAAACAUG”, the binding signal in the assay with PUM1 PUF domain R8-PWC was 2.98 log2 enrichment (interaction score); with PUM1 PUF domain R8-NFR, 3.71 log2 enrichment (interaction score); with PUM1 PUF domain R8-GWH, 3.5 log2 enrichment (interaction score).

Take “GGCUAGAACUAGUGGAUCCCCCGGCGCCCGGCGGCUCGAGCCCGGGUAAGUGUAAAGAGUCUGCAUGCCGCCGGGCGCCAUGCCUGCAGGUCGACUCUAGAAAACAUG”: in the assay with PUM1 PUF domain R2-RKQ, the binding signal was 2.92 log2 enrichment (interaction score).

As to “GGCUAGAACUAGUGGAUCCCCCGGCGCCCGGCGGCUCGAGCCCGGGUAAGUGUUAAUAGUCUGCAUGCCGCCGGGCGCCAUGCCUGCAGGUCGACUCUAGAAAACAUG”, the binding signal is 4.75 log2 enrichment (interaction score) with PUM1 PUF domain R5-RQK; 4.35 log2 enrichment (interaction score) with PUM1 PUF domain R5-GRS; 2.43 log2 enrichment (interaction score) in the assay with PUM1 PUF domain R5-KQW; 2.93 log2 enrichment (interaction score) with PUM1 PUF domain R5-WWQ; 3.17 log2 enrichment (interaction score) with PUM1 PUF domain R5-QAR.

With “GGCUAGAACUAGUGGAUCCCCCGGCGCCCGGCGGCUCGAGCCCGGGUAAGUGAAAAUAGUCUGCAUGCCGCCGGGCGCCAUGCCUGCAGGUCGACUCUAGAAAACAUG”, the results for the binding signal with PUM1 PUF domain R6-SRQ and in the assay with PUM1 PUF domain R6-QWL were 3.17 log2 enrichment (interaction score) and 4.43 log2 enrichment (interaction score), respectively.

For the sequence “GGCUAGAACUAGUGGAUCCCCCGGCGCCCGGCGGCUCGAGCCCGGGUAAGUGUAAUUAGUCUGCAUGCCGCCGGGCGCCAUGCCUGCAGGUCGACUCUAGAAAACAUG”, the results for the binding signal with PUM1 PUF domain R3-MRL and in the assay with PUM1 PUF domain R3-MRT were 1.67 log2 enrichment (interaction score) and 3.61 log2 enrichment (interaction score), respectively.

Turning to “GGCUAGAACUAGUGGAUCCCCCGGCGCCCGGCGGCUCGAGCCCGGGUAAGUGUAAAUCGUCUGCAUGCCGCCGGGCGCCAUGCCUGCAGGUCGACUCUAGAAAACAUG”, in the assay with PUM1 PUF domain R1-KWV, the binding signal is 5.68 log2 enrichment (interaction score).

As for “GGCUAGAACUAGUGGAUCCCCCGGCGCCCGGCGGCUCGAGCCCGGGUAAGUGUAAAUAGUCUGCAUGCCGCCGGGCGCCAUGCCUGCAGGUCGACUCUAGAAAACAUG”, the binding signal was 3.45 log2 enrichment (interaction score) in the assay with PUM1 PUF domain R6-FHR; 5.36 log2 enrichment (interaction score) in the assay with PUM1 PUF domain R6-LYM; 5.23 log2 enrichment (interaction score) with PUM1 PUF domain R6-AFF; 3.8 log2 enrichment (interaction score) with PUM1 PUF domain R8-NFR; 3.71 log2 enrichment (interaction score) with PUM1 PUF domain R5-GRS; 2.42 log2 enrichment (interaction score) in the assay with PUM1 PUF domain R5-PHR. Besides, in the assay with PUM1 PUF domain R4-RMS, the binding signal was 4.65 log2 enrichment (interaction score).

On to “GGCUAGAACUAGUGGAUCCCCCGGCGCCCGGCGGCUCGAGCCCGGGUAAGUGUAAGUAGUCUGCAUGCCGCCGGGCGCCAUGCCUGCAGGUCGACUCUAGAAAACAUG”, for which the binding signal with PUM1 PUF domain R3-MRL was 2.68 log2 enrichment (interaction score).

Take “GGCUAGAACUAGUGGAUCCCCCGGCGCCCGGCGGCUCGAGCCCGGGUAAGUGUCAAUAGUCUGCAUGCCGCCGGGCGCCAUGCCUGCAGGUCGACUCUAGAAAACAUG”: the binding signal is 3.94 log2 enrichment (interaction score) in the assay with PUM1 PUF domain R5-RQK, 1.13 log2 enrichment (interaction score) in the assay with PUM1 PUF domain R5-GRS, 4.59 log2 enrichment (interaction score) with PUM1 PUF domain R5-KQW and 4.51 log2 enrichment (interaction score) with PUM1 PUF domain R5-QAR.

Values taken from PMC8384837, “Expanding the binding specificity for RNA recognition by a PUF domain”.
